From PubChem BioAssay (NCI) come the findings set out here.

Each structure is given as a SMILES string. Compounds without any hit were thinned out: in the full panel of roughly 79,000, 15% have a hit. Values without a mark were called inactive. Cut-off read from the data, not from the text of the source: active = growth inhibition above about 70%; inactive = the rest.

This test is described as follows: NCI Yeast Anticancer Drug Screen. Data for the bub3 strain (AID 167). The settings on record: S. cerevisiae bub3 mutant strain, at 50.0 µM, hits give high values. The procedure, abridged:
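Compounds were applied to a genetically altered yeast strain carrying a cell-cycle control defect. Growth inhibition was scored against vehicle-treated controls.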
With `COc1ccc(NC(=O)CSc2nc(C)nc3c2sc(=S)n3-c2ccccc2)cc1`, the growth inhibition is -3.5%. Then `CCN(CC)Cc1ccccc1COC(=O)c1ccc(OC)cc1`, with -7.25%. Then `c1ccc(-c2c(-c3cccs3)[nH]c(-c3cccs3)c2-c2ccccn2)nc1`, with -6.6%. Regarding `N#CCCNC1CCCCC1`, the growth inhibition was 0.85%. For `CCC(=O)NC(OCC1(CC)COC1)(C(F)(F)F)C(F)(F)F`, the growth inhibition is -11.5%. `COc1cc(OC)c(NC(=O)/C=C/c2ccccc2)cc1Cl`: the growth inhibition is 11.2%. With `CCOC(=O)c1nc2ccc(C(F)(F)F)cc2[nH]c1=O`, the growth inhibition is -11.8%. On to `Cn1c(=O)oc2cc(C(O)CN3CCN(Cc4ccccn4)CC3)c(Cl)cc21` (stereo unspecified), for which the growth inhibition is 6.25%.

In the case of `CN1C(CC(=O)c2ccccc2)CCCC1CC(O)c1ccccc1` (stereo unspecified), the growth inhibition was -2.4%. On to `O=C(O)CCC(CCC(=O)O)(C(=O)O)c1ccccc1`, for which the growth inhibition was -1.65%. Consider `COC1OC(CI)C(OC(=O)c2ccccc2)C(OC(=O)c2ccccc2)C1OC(=O)c1ccccc1` (stereo unspecified), for which the growth inhibition is 36.1%. Then `CC1(C)N=C(N)N=C(N)N1c1cccc(/C=C/c2ccc([N+](=O)[O-])cc2)c1`, with -3.3%; and `Cc1ncc([N+](=O)[O-])cc1C(=O)O`, with 5.7%. In the case of `O=C(c1ccccc1)C1(c2ccccc2)C(C(=O)c2ccccc2)(c2ccccc2)S1(=O)=O` (stereo unspecified) it was -6.6%; in that of `CCCCCC/C(C)=N/O`, 10.7%; in that of `CC(OC1CC(=O)CC2C(=O)C=CC(=O)C12)c1ccccc1` (stereo unspecified), 28.4%.
